# A3A deaminase – human APOBEC3A DNA deaminase inhibition; P31941; recombinant A3A, FAM/TAMRA ssDNA deamination fluorescence; inhibition, % at 20 µM; hit rate 0.41% among 330,000;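 active = at least 40% inhibition at 20 µM here, with at most 30% in a related deaminase screen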;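 note: plate controls were A3A with DMSO for no effect and wells lacking A3A enzyme for full effect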
# APOBEC3G inh – APOBEC3G (human) deaminase inhibition; hit rate 0.28% among 330,000; recombinant A3G, ssDNA deamination FAM/TAMRA fluorescence; inhibition, % at 20 µM; Q9HC16;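 active = inhibition of at least 40% at 20 µM, with no more than 30% in the related APOBEC3A deaminase screen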;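 note: plate controls were DMSO wells with A3G for no effect and wells lacking A3G enzyme for full effect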
# Target sequence (Q9HC16 whole entry, looked up): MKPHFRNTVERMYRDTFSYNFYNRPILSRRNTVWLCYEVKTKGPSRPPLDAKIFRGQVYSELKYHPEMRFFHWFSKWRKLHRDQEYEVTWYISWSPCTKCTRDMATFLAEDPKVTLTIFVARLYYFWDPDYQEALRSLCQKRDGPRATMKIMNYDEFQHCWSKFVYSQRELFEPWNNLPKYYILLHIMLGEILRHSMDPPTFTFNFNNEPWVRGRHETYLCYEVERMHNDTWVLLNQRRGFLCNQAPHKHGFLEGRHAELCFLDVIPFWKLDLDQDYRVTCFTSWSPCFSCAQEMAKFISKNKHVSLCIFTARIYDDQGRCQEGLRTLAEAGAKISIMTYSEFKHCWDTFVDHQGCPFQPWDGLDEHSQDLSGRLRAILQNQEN
# sPLA2-III inh – Inhibits HGIII-sPLA2 liposome hydrolysis, primary screen | QFRET BODIPY PC-A2 liposome hydrolysis, fluorescence | Q9NZ20 | hit rate 0.56% among 370,000 | inhibition, % at 12.2 µM;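 active = inhibition above mean plus 3 SD of compounds lying within the high and low control bounds, cut at about 19% in these data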;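 note: 0% = median of test compound wells and 100% = no enzyme DMSO wells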
# NALP1 inh – inhibitors of NALP1 inflammasome in yeast; inhibition, % at 10 µM; hit rate 0.61% among 280,000; S. cerevisiae NALP1/ASC/caspase-1 growth, X-gal OD620, 72 h; in the data active = inhibition mostly above about 24%, no sharp cut-off; inactive = mostly below about 32%
# CTSL1 counter – blocks F. hepatica cathepsin L1 in PFM18AAP counter-screen. recombinant F. hepatica cathepsin L1, Z-Leu-Arg-MCA fluorescence. inhibition, % at 5.96 µM. hit rate 0.49% among 300,000. AID 1906;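 active = inhibition above the mean of all tested compounds plus 3 SD, set per screening campaign, cut at about 17% in these data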;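 note: 0% = plate median of test compound wells and 100% = 1 µM Z-Phe-Ala-diazomethylketone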
# Starred values were filed as active, the others as inactive; nt = no result given. Shown are actives, neighbours in structure and some others; about 2% of the full set was active somewhere.
SMILES,A3A deaminase,APOBEC3G inh,sPLA2-III inh,NALP1 inh,CTSL1 counter
COc1ccc(C(=O)c2c(NC(C)=O)sc3c2CCN(C(=O)OC(C)(C)C)C3)cc1,-1.6,-5.8,0.2,44.1*,-0.4
O=C(Nc1ncc(C(F)(F)F)cc1Cl)C1COc2ccccc2O1 (stereo not given),1.3,-3.9,-10.5,40.5*,0.5
Cc1nc2[nH]c(=S)[nH]c(=O)c2nc1C,nt,nt,-3.5,nt,nt
N=c1c2c(-c3ccccc3)c(-c3ccccc3)n(Cc3ccccc3)c2ncn1C1CCOCC1,nt,nt,5.5,nt,nt
O=C(NN1C(=O)/C(=C/c2ccc(O)c(O)c2)SC1=S)c1ccccc1,0.8,-1.3,-6.2,0.3,33.6*
O=C(N/N=C/c1c[nH]c2ccccc12)c1[nH]c2ccc(Br)cc2c1-c1ccccc1,nt,nt,22.0*,18.3,nt
COC(=O)CN(C)C(=O)c1ccc(OC)c(OC2CCN(C(C)C)CC2)c1,7.5,1.2,0.3,11.5,52.0*
CCc1cccc2c(C(=S)N3CCCC3)c[nH]c12,-2.1,2.5,6.7,-20.6,-1.6
O=C1N/C(=N/O)S/C1=C/c1cccc([N+](=O)[O-])c1,-1.5,-7.3,-14.2,3.1,-1.1
S=c1[nH]nc(-c2cc(-c3ccccc3)n[nH]2)n1/N=C/c1cccc2ccccc12,nt,nt,8.7,nt,nt
CC(C)(C)CCN1C[C@@H]2C(CNC(=O)c3cc(Cl)cc(Cl)c3)[C@@H]2C1 (stereo not given in full),nt,nt,-4.9,nt,nt
COc1ccc(NC(=S)NCCc2c[nH]c3ccc(OC)cc23)c(OC)c1,-6.4,-6.0,9.2,28.8*,0.3
CCOCCCNC(=O)C1CCN(S(=O)(=O)N2CCCCC2)CC1,-2.1,-8.3,3.5,-18.7,-3.4
O=C1C=C(Nc2cccc3cccnc23)c2ccccc2C1=O,-3.7,-7.2,0.5,1.3,19.9*
COCCCNC(=O)C[C@H]1C[C@@]2(C(=O)OC)C(=C[C@H](C(C)C)O[C@@H]2C2CC2)N(Cc2ccco2)C1=O,nt,nt,0.3,nt,nt
CN(C)[C@@H]1CCN(c2cccc3c2S(=O)(=O)N2CC[C@H](C2)O3)C1,nt,nt,-1.7,nt,nt
O=C(COC(=O)/C=C/c1ccc([N+](=O)[O-])cc1)NC(=O)NC1CCCCC1,-5.8,-7.8,4.0,nt,nt
CCC1(c2ccc(F)cc2)NC(=O)N(CC(=O)N2CCN(C(=O)c3cccs3)CC2)C1=O (stereo not given),1.0,-8.6,5.3,nt,nt
O=C(NC1CCCC1)C(c1ccc(F)cc1)N(Cc1ccc(Cl)cc1)C(=O)CCl (stereo not given),-2.1,-6.7,3.9,20.7,40.6*
Cc1noc(NS(=O)(=O)c2ccc(NC(=O)CC34CC5CC(CC(Br)(C5)C3)C4)cc2)c1C,3.4,0.2,1.7,-3.3,19.7*
COc1cc(/C=N/NC(=O)CNC(=O)c2ccco2)ccc1O,3.9,-1.1,-0.5,-21.7,28.5*
O=C(NCCN1CCOCC1)/C(=C\c1ccccc1Cl)NC(=O)c1ccccc1,-5.2,-5.7,4.9,11.5,18.8*
CNC(=O)COC(=O)c1ccc([N+](=O)[O-])cc1Cl,-1.4,1.2,13.7,33.8,17.6*
CCN1CCN(c2ccc(S(=O)(=O)N3CCCCC3)cc2NC(=O)c2ccc(F)cc2)CC1,36.0,15.8,-6.2,38.6,-5.2
CCn1cc(C(=O)OCC(=O)Nc2ccc(C(C)C)cc2)c(=O)c2ccc(C)nc21,1.8,3.6,-1.4,24.6*,2.3
SMILES,A3A deaminase,APOBEC3G inh,sPLA2-III inh,NALP1 inh,CTSL1 counter
Cc1c(N=Cc2cc(Br)cc(Br)c2O)cccc1C(=O)O,1.1,-8.6,-0.4,57.6*,1.1
CCOc1ccc(NC(=O)c2ccc(NC(=O)c3cn4c5c(c(N6CCN(C)CC6)c(F)cc5c3=O)OCC4C)cc2)cc1 (stereo not given),20.3,4.0,3.1,85.5*,7.7
COc1ccc2c(c1)-c1c(sn(-c3ccccc3)c1=S)C(C)(C)N2,-4.6,-9.2,18.3,24.7,4.5
O=C(OC12CCCN(C1)/C(=C/c1ccccc1)C2)C1CCCC1 (stereo not given),nt,nt,0.1,nt,nt
O=C(CCl)Nc1cc2[nH]c(=O)[nH]c2cc1Br,6.3,23.6,3.3,-6.2,24.6*
O=C(NC1CCCCN(Cc2cccc(Cl)c2)C1=O)c1ccc(COc2ccccc2)cc1 (stereo not given),nt,nt,-13.1,nt,nt
Nc1ccc(O)cc1,nt,nt,nt,nt,96.1*
COc1ccc2c(c1C(=O)/C=C/c1ccccc1)OC(C)(C)C=C2,nt,nt,3.9,nt,nt
COC(=O)CSc1nnc([C@H](CC(C)C)NC(=O)OC(C)(C)C)o1,-4.3,-6.5,-9.3,-10.9,52.1*
Cc1cccc(/C=C/C(=O)c2ccc(NC3=NCCCS3)cc2)c1,1.6,-8.1,-16.3,61.9*,0.2
